# Experimental data: the supplement of paper PMC6522484
# Values joined by “and” are separate entries in the source; they are usually repeats but may differ in a detail not shown here. Equal entries are not always repeated. ± gives the standard deviation of the averaged measurements.
# Tests used:
# [1] = test system: DLD1; assay: cell viability (CellTiter-Glo) relative to plate median (fraction of plate median); higher = more viable cells; details: 5 µM; treatment time 24 h; reporter: 7TFP
# Summary of the method: (§1)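 Cells were seeded in 384-well plates; these were colorectal cancer lines stably transduced with lentiviral 7TFP or TCF4/Wnt firefly luciferase reporters. After 24 h, library compounds went in at a final 5 µM, and exposure lasted 24 h. Parallel plates were then read for firefly luciferase or CellTiterGlo luminescence, each well normalised to its plate median, with two independent replicates averaged.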
# [2] = test system: HCT116; assay: as above; details: 5 µM; treatment time 24 h; reporter: TCF4/Wnt
# Summary of the method: as §1
# [3] = test system: SW480; assay: as above; details: 5 µM; treatment time 24 h; reporter: 7TFP
# Summary of the method: as §1
# [4] = test system: DLD1; assay: TCF/Wnt firefly luciferase reporter signal relative to plate median (fraction of plate median); higher = higher Wnt reporter signal; details: 5 µM; treatment time 24 h; reporter: 7TFP
# Summary of the method: as §1
# [5] = test system: SW480; assay: as above; details: 5 µM; treatment time 24 h; reporter: 7TFP
# Summary of the method: as §1
Compound,cell viability [1],cell viability [2],cell viability [3],TCF/Wnt firefly luciferase reporter signal [4],TCF/Wnt firefly luciferase reporter signal [5]
N=C(NCCCCCCNC(=N)NC(=N)Nc1ccc(Cl)cc1)NC(=N)Nc1ccc(Cl)cc1,0.952 ± 0.031,1.02 ± 0.11,1.07 ± 0.028,1.07 ± 0.021,0.851 ± 0.052
COc1cc2cc3c4cc(OC)c(OC)cc4cc[n+]3c(C)c2cc1OC,1 ± 0.067,0.959 ± 0.013,0.9305 ± 0.00071,1.05 ± 0.16,1.01 ± 0.097
CC[C@H](C)C(=O)O[C@H]1C[C@@H](C)C=C2C=C[C@H](C)[C@H](CC[C@@H]3C[C@@H](O)CC(=O)O3)[C@H]21,1.02 ± 0.086,1.06 ± 0.028,1.035 ± 0.0071,1.02 ± 0.079,1.07 ± 0.021
Cc1cc(C(C)(C)C)c(O)c(C)c1CC1=NCCN1,0.977 ± 0.047,0.895 ± 0.016,0.972 ± 0.035,1.15 ± 0.13,1.065 ± 0.0071
CCOC(=O)C1=C(C)NC(C)=C(C(=O)OC)C1c1cccc([N+](=O)[O-])c1 (stereo not given),0.964 ± 0.03,1.02 ± 0.15,0.95 ± 0.057,1.06 ± 0.035,1.01 ± 0.039
CC(C(=O)O)c1ccc(-c2ccccc2)c(F)c1 (stereo not given),1.09 ± 0.11,1.11 ± 0.078,1.04,1.07 ± 0.014,1.02 ± 0.035
CCC/C=C1\OC(=O)C2=C1CCC=C2,0.992 ± 0.083,0.973 ± 0.0028,0.9545 ± 0.00071,0.948 ± 0.1,0.967 ± 0.061
COc1ccc(-c2coc3c(OC)c(OC)cc(O)c3c2=O)cc1,1.01 ± 0.017,1.07 ± 0.014,0.995 ± 0.021,1.08 ± 0.064,0.98 ± 0.042
CNS(=O)(=O)c1ccc(NC(=O)c2ccccc2C(=O)O)cc1,1.03 ± 0.098,1.04 ± 0.042,1.04 ± 0.072,0.967 ± 0.013,1.085 ± 0.0071
O=c1ccc2ccccc2o1,0.985 ± 0.11,1.01 ± 0.029,0.976 ± 0.014,1.09 ± 0.014,0.984 ± 0.018
O=c1c(-c2cc(O)c(O)c(O)c2)coc2cc(O)c(O)c(O)c12,1.005 ± 0.0071,1.1 ± 0.078,1.04,1.09 ± 0.035,0.93 ± 0.14
CCCC(=O)NCCc1ccccc1 [N-(2-Phenyl)ethylbutyramide],1.07 ± 0.11,1.08 ± 0.15,1.06 ± 0.071,1.07 ± 0.14,0.9865 ± 0.00071
CC(C)=CCC[C@](C)(O)C1CC=C(C)CC1 (stereo not given in full),1.04 ± 0.063,0.973 ± 0.081,1.1 ± 0.085,1.03 ± 0.014,0.996 ± 0.076
N#Cc1ccc2c(c1)N(CCCN1CCC(O)CC1)c1ccccc1S2,0.991 ± 0.07,0.931 ± 0.053,1.01 ± 0.069,0.981 ± 0.056,1.05 ± 0.071
CC(=O)c1c2c(c(C)n1-c1ccccc1C(=O)O)C(=O)c1c(O)cccc1C2=O [Bhimamycin D],1.02 ± 0.048,0.863 ± 0.025,0.969 ± 0.072,1.05 ± 0.11,1.08 ± 0.042
"O=C(c1c[nH]c2ccccc12)C(O)CO (stereo not given) [1-(3-Indolyl)-2,3-dihydroxypropan-1-one]",0.989 ± 0.072,1.02 ± 0.06,0.966 ± 0.046,1.12 ± 0.028,1 ± 0.079
Nc1nc2c(ncn2[C@@H]2O[C@H](CO)[C@@H](O)[C@H]2O)c(=O)[nH]1 [Guanosin],0.915 ± 0.033,0.934 ± 0.044,0.903 ± 0.023,0.927 ± 0.019,0.88 ± 0.014
O=C(O)c1cc(=O)c2ccccc2o1,0.859 ± 0.082,0.961 ± 0.11,0.987 ± 0.014,0.909 ± 0.12,0.993 ± 0.011
Nc1nc2c(ncn2COCCO)c(=O)[nH]1,1 ± 0.11,1.01 ± 0.034,0.955 ± 0.078,0.991 ± 0.056,0.973 ± 0.053
Cc1nnc(SCC2=C(C(=O)O)N3C(=O)[C@@H](NC(=O)Cn4cnnn4)[C@H]3SC2)s1,0.941 ± 0.035,0.941 ± 0.011,0.962 ± 0.044,0.942 ± 0.15,0.834 ± 0.16
Oc1cc(O)c2c(c1)O[C@H](c1ccc(O)c(O)c1)[C@H](O)C2,0.953 and 0.936,1.03 and 0.956,1.01 and 1.06,0.934 and 1.07,0.985 and 1.08
Nc1ccc(S(=O)(=O)O)cc1.Nc1ccc(S(=O)(=O)O)cc1.[Zn],1.08 ± 0.18,1.01 ± 0.049,1.105 ± 0.0071,1.03 ± 0.12,1.015 ± 0.0071
C[C@]12C=CC(=O)C=C1CC[C@@H]1[C@@H]2[C@@H](O)C[C@@]2(C)[C@H]1CC[C@]2(O)C(=O)COP(=O)(O)O,1.04 ± 0.021,1,0.943 ± 0.033,1.04 ± 0.14,1.06 ± 0.014
O=C(O)c1cc(O)c(O)c(O)c1,0.906 ± 0.059,0.955 ± 0.093,1 ± 0.08,1.11 ± 0.17,1.03 ± 0.17
C[C@H](N)[C@H](O)c1cccc(O)c1,0.955 ± 0.052,0.997 ± 0.075,1.06 ± 0.035,0.918 ± 0.074,0.915 ± 0.0071
CCN(CC)CCOc1ccc2c(c1)C(=O)c1cc(OCCN(CC)CC)ccc1-2,0.941 ± 0.083,0.925 ± 0.072,0.998 ± 0.045,1.05 ± 0.093,1.02 ± 0.06
CCOC(=O)C(=O)C1(C(=O)OCC)Oc2cc(OC)cc(OC)c2C(=O)C1c1ccccc1 (stereo not given),0.978 ± 0.03,0.951 ± 0.23,1.01 ± 0.13,0.939 ± 0.083,1.02 ± 0.069
CCCCNc1cc(C(=O)O)cc(S(N)(=O)=O)c1Oc1ccccc1,1.015 ± 0.0071,0.947 ± 0.022,1.04 ± 0.035,1.03 ± 0.16,1.06 ± 0.057

Compound,cell viability [1],cell viability [2],cell viability [3],TCF/Wnt firefly luciferase reporter signal [4],TCF/Wnt firefly luciferase reporter signal [5]
CC1(C)CC[C@]2(C(=O)O)CC[C@]3(C)C(=CC[C@@H]4[C@@]5(C)CC[C@H](O)C(C)(C)[C@@H]5[C@H](O)C[C@]43C)[C@@H]2C1,0.946 ± 0.076,0.955 ± 0.092,0.992 ± 0.026,0.952 ± 0.018,1.04 ± 0.057
COC(=O)CCCOc1ccc(Cl)cc1Cl,0.984 ± 0.093,1.02 ± 0.11,0.965 ± 0.05,1.1 ± 0.099,0.9 ± 0.23
COCC1=C(C(=O)OC(C)OC(=O)OC(C)C)N2C(=O)[C@@H](NC(=O)/C(=N\OC)c3csc(N)n3)[C@H]2SC1 (stereo not given in full),1.07 ± 0.085,1.09 ± 0.085,1.02 ± 0.028,1.01 ± 0.061,0.999 ± 0.059
N[C@@H](Cc1cc(I)c(Oc2ccc(O)c(I)c2)c(I)c1)C(=O)O,0.988 ± 0.015,0.926 ± 0.012,0.969 ± 0.036,1.01 ± 0.17,0.978 ± 0.0099
O=c1c(O)c(-c2ccc(O)cc2)oc2ccccc12,0.975 ± 0.05,1.16 ± 0.05,1.01 ± 0.034,1.05 ± 0.028,0.957 ± 0.047
CC(=O)CCCCn1c(=O)c2c(ncn2C)n(C)c1=O,0.93 ± 0.015,0.911 ± 0.054,0.94 ± 0.051,1.15 ± 0.085,1.03 ± 0.014
O=C(O)/C=C(\CC(=O)O)C(=O)O,1.05 ± 0.014,0.98 ± 0.018,1 ± 0.011,1.11 ± 0.035,0.978 ± 0.059
COc1ccc2c(c1)OC[C@@H](Cc1ccc(OC)c(OC)c1)[C@@H]2O,1.03,1.02 ± 0.12,0.963 ± 0.034,1 ± 0.015,0.973 ± 0.081
COC(=O)C[C@H]1C(C)(C)C(=O)[C@@H]2CC3=C(CC[C@]4(C)C3=CC(=O)O[C@H]4c3ccoc3)[C@@]1(C)C2=O,0.96 ± 0.032,0.979 ± 0.058,0.944 ± 0.018,0.782 ± 0.35,0.954 ± 0.029
O=C(CCCCCCCCCCCCC1CCCC1)Nc1ccc(S(=O)(=O)c2ccc(NC(=O)CCCCCCCCCCCCC3CCCC3)cc2)cc1,1.02 ± 0.062,1.04 ± 0.087,1.03 ± 0.028,1.01 ± 0.12,1 ± 0.036
Cc1ccc(N(CC2=NCCN2)c2cccc(O)c2)cc1,1.01 ± 0.042,0.992 ± 0.2,1.02 ± 0.014,0.92 ± 0.039,0.94 ± 0.044
C=C1CC[C@H](O)C/C1=C/C=C1\CCC[C@]2(C)[C@@H]([C@H](C)/C=C/[C@H](C)C(C)C)CC[C@@H]12,0.982 ± 0.054,0.995 ± 0.11,0.954 ± 0.016,1.07 ± 0.16,1.09 ± 0.014
CCCCc1oc2ccccc2c1C(=O)c1cc(I)c(OCCN(CC)CC)c(I)c1,1.02 ± 0.089,1.02 ± 0.036,0.964 ± 0.019,1.02 ± 0.029,1.04 ± 0.1
CC(=O)O[C@H]1CC[C@]2(C)[C@H]3C(=O)C=C4[C@@H]5[C@@H](C)[C@H](C)CC[C@]5(C(=O)O)CC[C@@]4(C)[C@]3(C)CC[C@H]2C1(C)C,1.005 ± 0.0071,1.05,0.993 ± 0.011,1 ± 0.16,1.09 ± 0.028
CCn1cc(C(=O)O)c(=O)c2cc(F)c(N3CCNCC3)nc21,1.05 ± 0.064,0.98 ± 0.071,1.05 ± 0.083,1.065 ± 0.0071,1.04 ± 0.028
O=C(O)CN1C(=O)c2cccc3cccc(c23)C1=O,0.996 ± 0.034,0.967 ± 0.017,1.005 ± 0.0071,0.964 ± 0.12,1.09 ± 0.042
CC1(C)CCC[C@]2(C)[C@@H]3[C@H]1[C@@H](O)[C@@]2(C)C[C@H]3O,1.005 ± 0.0071,0.991 ± 0.11,1.12 ± 0.014,0.981 ± 0.023,1.13 ± 0.014
O[C@H]1[C@H](O)[C@@H](O)[C@H](O)[C@@H](O)[C@H]1O,0.938 ± 0.03,0.922 ± 0.097,0.931 ± 0.0057,1.12 ± 0.042,1.07 ± 0.035
COc1cc2nc(N3CCN(C(=O)c4ccco4)CC3)nc(N)c2cc1OC,1.01 ± 0.097,1.02 ± 0.036,1.01 ± 0.018,1.11 ± 0.014,1.09 ± 0.028
CCCCCCCCCCCCCc1ccco1,1.05,1.03 ± 0.021,1.02 ± 0.021,0.964 ± 0.14,0.987 ± 0.12
CCN(CC)CCOC(=O)C(c1ccccc1)C1CCCCC1 (stereo not given),0.986 ± 0.0071,0.938 ± 0.13,0.978 ± 0.046,0.996 ± 0.0057,1.05 ± 0.075
CC(=O)O[C@]1(C)CC[C@@]23C[C@H]1C(C)(C)[C@@H]2CC[C@H]3C,0.986 ± 0.035,0.918 ± 0.033,1 ± 0.067,1.05 ± 0.086,0.934 ± 0.017
COc1cc(C/C=C/c2ccccc2)c(OC)cc1O,1.02 ± 0.055,1.06 ± 0.093,1.03 ± 0.042,1.05 ± 0.22,1.04 ± 0.035
CC(C)=CC1C(CO)C1(C)C (stereo not given),0.996 ± 0.049,0.948 ± 0.061,1.02 ± 0.014,0.984 ± 0.052,0.97 ± 0.18
COc1ccc(Cl)cc1C(=O)NCCc1ccc(S(=O)(=O)NC(=O)NC2CCCCC2)cc1,1.005 ± 0.0071,0.962 ± 0.082,0.976 ± 0.049,1.12 ± 0.13,1.14 ± 0.05
CN1CCN(C2=Nc3cc(Cl)ccc3Nc3ccccc32)CC1,1.12 ± 0.071,1.05 ± 0.1,1.005 ± 0.0071,0.916 ± 0.058,0.97 ± 0.043
OC(Cn1cncn1)(Cn1cncn1)c1ccc(F)cc1F,0.889 ± 0.033,0.883 ± 0.069,0.9295 ± 0.0064,1.09 ± 0.028,1.01 ± 0.054
